# Screens deposited in PubChem by several laboratories.
# Rows were chosen to be rich in hits. Some 3.5% of all compounds tested hit in one or more screens of this group.
# Myeloid diff MLP: promotes myeloid progenitor differentiation; ER-HoxA9 myeloid progenitors, lysozyme-GFP differentiation, flow cytometry; calls only at 10 µM; 360,000 tested, 1% active; AID 624256;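 active = normalized GFP-positive differentiation at or above the plate's own cutoff, the solvent-only control mean plus 3 SD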;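 note: cells exposed to compound for four days before flow analysis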
# SKN-1 inh: blocks SKN-1 activity in C. elegans; C. elegans VP596 Pgst-4::GFP/RFP ratio, acrylamide-induced, 24 h; AID 624304; 360,000 tested, 0.49% active; inhibition, % at 21.8 µM;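 active = interference check ratio from 0.5 to 1.5 plus GFP to RFP signal ratio inhibition reaching or exceeding a fixed threshold, cut at about 30% in these data, passing the limit was not always enough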
# CHRM1 PAM: potentiates human M1 receptor response to acetylcholine. activation, % at 3 µM. 360,000 tested, 0.088% active. AID 588819. CHO-K1 hM1, Fluo-8 calcium fluorescence, ACh EC20; 0% = ACh EC20, 100% = maximal ACh. P11229; in the data active = activation above about 19%, passing the limit was not always enough
# CHRM1 antagonist: blocks human M1 muscarinic receptor | CHO-K1 hM1, Fluo-8 calcium fluorescence, ACh EC80 antagonist | 360,000 tested, 1.3% active | inhibition, % at 3 µM | AID 588852 | P11229;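 active = percent inhibition above its own plate's cutoff, namely the mean of that plate's compound wells plus 3 SD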;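 note: peak over basal fluorescence ratio during 140 s after agonist addition; 0% = ACh EC80 plus DMSO and 100% = DMSO alone without agonist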
# M1 ag: activates human CHRM1 receptor; P11229; 360,000 tested, 0.33% active; activation, % at 3 µM; CHO-K1 hM1, Fluo-8 calcium fluorescence, agonist mode; 0% DMSO, 100% acetylcholine EC100;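 active = activation above the run's mean compound activation plus 3 SD, cut at about 16% in these data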;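 note: peak over basal fluorescence ratio within a 140 s kinetic read after compound addition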
# ATG4B inhibitor: ATG4B (human) cysteine protease inhibition; ATG4B cleavage of LC3-PLA2, NBD-HPC fluorescence, 1 h; Q9Y4P1; inhibition, % at 8.33 µM; 340,000 tested, 0.51% active; in the data active = inhibition above about 40%
# Target sequence (Q9Y4P1 whole entry, looked up): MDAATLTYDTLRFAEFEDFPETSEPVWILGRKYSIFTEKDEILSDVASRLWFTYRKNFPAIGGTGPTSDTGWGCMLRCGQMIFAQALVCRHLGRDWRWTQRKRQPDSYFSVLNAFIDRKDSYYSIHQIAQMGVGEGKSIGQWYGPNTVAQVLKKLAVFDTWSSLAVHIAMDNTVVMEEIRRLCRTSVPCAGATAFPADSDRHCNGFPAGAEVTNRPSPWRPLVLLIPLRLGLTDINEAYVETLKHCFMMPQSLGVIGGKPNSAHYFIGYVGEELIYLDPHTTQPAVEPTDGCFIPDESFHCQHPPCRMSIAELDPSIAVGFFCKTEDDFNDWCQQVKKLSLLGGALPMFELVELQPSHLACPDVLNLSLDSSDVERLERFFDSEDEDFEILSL
# The depositor's hits bear a star; i = inactive; ? = inconclusive; . = not tested or not shown; + = active, no number.
SMILES,Myeloid diff MLP,SKN-1 inh,CHRM1 PAM,CHRM1 antagonist,M1 ag,ATG4B inhibitor
Cc1noc(C)c1CSCC(=O)Nc1nc(-c2ccc(F)c(F)c2)cs1,i,-15.8,-16.3,34.8*,-1.5,9.0
COc1ccccc1S(=O)(=O)N(C)C[C@H]1OCc2cn(nn2)CCCC(=O)N([C@H](C)CO)C[C@@H]1C,i,-1.3,11.9,-19.6,-2.9,.
O=S(=O)(c1cc(C(F)(F)F)ccc1Cl)N1CCN(c2ncnc3ccccc23)CC1,i,6.4,-14.1,39.4*,0.6,-9.7
CCCCn1c(SCC(=O)c2ccc3c(c2)NC(=O)CO3)nc2cc(S(N)(=O)=O)ccc21,i,-0.6,0.9,1.1,-5.6,-33.7
Cc1ccc2c(c1)[C@H]1[C@H](CO2)[C@H](c2ccccc2)[C@]2(C)C(=O)Nc3ccc(F)cc3C(=O)N12,?,2.7,-30.5,65.9*,-5.2,-4.4
COc1ccc(C(=O)C2CCCN(Cc3ccc4c(c3)OCCO4)C2)cc1F (stereo not drawn),i,-11.2,-19.6,11.6,-5.8,9.0
Cc1ccc2nc(C)c(CN3CCN(c4ccc([N+](=O)[O-])cc4Cl)CC3)n2c1,?,-8.8,-19.6,36.9*,-5.7,.
Cn1c(=O)c2nc(SCCO)n(C)c2n(C)c1=O,i,6.6,4.0,-9.3,-2.6,-1.7
O=C(NNC(=O)c1ccc([N+](=O)[O-])o1)c1ccccc1,+,-5.8,4.6,-3.0,1.1,11.1
CC(C)CCn1nnnc1CN1CCN(C(c2ccccc2)c2ccccc2)CC1,+,-2.8,-1.3,8.8,-6.2,-8.8
CC(CCc1ccc(O)cc1)NCc1ccc(Br)cc1 (stereo not drawn),.,-6.6,-24.0,32.4*,-8.0,2.6
Nn1c(SCC(=O)NCc2ccc3c(c2)OCO3)nnc1C(F)(F)F,i,-7.0,10.4,-9.9,-4.5,1.9
Cc1ccc(-c2nnc(-c3cccnc3)o2)cc1,i,0.9,13.2,-10.3,-5.2,-3.6
Cc1ccccc1-c1nnc(-c2cccs2)o1,i,23.3,-0.7,5.4,-2.9,1.3
CN(C(=O)COC(=O)c1ccc(Br)c(S(=O)(=O)N2CCOCC2)c1)C1CCCCC1,i,24.2,-2.8,-12.6,-1.4,-7.2
O=C(O)c1ccc(/C=C2/SC(=S)N(Cc3ccccc3)C2=O)cc1,+,27.3,9.7,-18.2,-2.6,3.8
Cc1ccc(-c2nnc(-c3ccccc3Br)o2)cc1,i,-8.9,15.6,-19.5,-2.8,11.4
CNc1nc(NCc2ccc(N(C)C)cc2)c2sccc2n1,i,5.1,-4.9,2.1,-5.9,.
CC(=O)N1c2ccc(S(=O)(=O)N3CCC(C(=O)N4CCN(c5cc(Cl)ccc5C)CC4)CC3)cc2CC1C (stereo not drawn),i,7.0,-15.6,47.7*,2.1,-5.0
O=C(COC(=O)[C@@H]1CCCN1C(=O)c1cccs1)NCCc1ccccc1,i,35.8*,4.2,-8.8,-4.4,-4.1
O=C1CN(S(=O)(=O)c2ccc(F)cc2)CCN1,i,7.4,11.4,-5.7,0.5,2.2
Cc1ccc([N+](=O)[O-])c(NC2OC(CO)C(O)C2O)c1 (stereo not drawn),i,1.4,10.5,-9.9,-1.6,-9.4
CN(Cc1c(F)cccc1Cl)C(=O)c1ccc(NC(=O)CC2SC(N3CCCCC3)=NC2=O)cc1 (stereo not drawn),i,-12.5,-7.5,15.0,-7.2,15.8
COc1ccccc1OCc1ccc(C(=O)NN)o1,+,-1.6,9.8,-17.6,-1.2,-14.0
O=C(CCC1CCCCC1)Nc1ccccc1O,i,-13.1,9.6,-8.7,-1.0,8.0
SMILES,Myeloid diff MLP,SKN-1 inh,CHRM1 PAM,CHRM1 antagonist,M1 ag,ATG4B inhibitor
Cc1cc(N2CCCCCC2)nc2ccccc12,i,2.5,-20.5,34.9*,-6.8,6.6
O=C1[C@@H]2[C@@H](CN3CN(c4ccccc4)N=C(c4ccccc4)[C@@]23c2ccccc2)C(=O)N1c1ccccc1,i,-4.1,3.5,-12.2,-1.4,-9.4
Cc1c(CCOC(=O)c2ccccc2)sc[n+]1Cc1ccccc1,i,11.3,-22.4,98.2*,-8.9,-2.5
O=C(Nc1cccc(O)c1)c1cccc(S(=O)(=O)N2CCCC2)c1,i,26.9,-5.5,-16.3,-6.7,-7.4
CC1(c2nnnn2Cc2ccccc2)CCC(=O)N1C1CC1 (stereo not drawn),i,0.9,.,.,.,.
CC(C)(C)C(=O)Nc1ccc(N2CCN(C(=O)c3cccs3)CC2)cc1,+,-2.4,-2.0,-2.2,-1.9,.
NS(=O)(=O)c1ccc(CNC(=O)C(Cc2ccccc2)NS(=O)(=O)c2ccccc2F)cc1 (stereo not drawn),i,7.1,10.6,-20.3,-2.0,-5.8
CC(OC(=O)c1ccc(Cl)nc1)C(=O)Nc1ccc(S(=O)(=O)N2CCCC2)cc1 (stereo not drawn),i,2.8,-24.8,36.4*,-7.1,0.8
C=CCNC(=O)c1cc2c(=O)n3ccccc3nc2s1,i,41.2*,3.4,6.3,-3.4,2.5
Cc1ccccc1Cn1nc(C)c(NC(=O)c2cc(CC(C)C)on2)c1C,i,-6.3,-4.4,0.7,-4.7,10.8
Oc1[nH]c2ccccc2c1/C=N/N1CCCCC1,i,2.9,-12.5,22.0,31.9*,-2.6
COC1CCN(Cc2c(C(=O)N3C[C@@H](C)O[C@@H](C)C3)nc3ccc(Cl)cn23)CC1,i,-13.3,5.9,1.1,-1.7,23.7
CCC(CC)C(=O)Nc1ccc(Sc2ccc([N+](=O)[O-])cc2)cc1,i,13.4,-27.1,34.6*,-6.7,-6.2
O=C(Nc1ccc(N2CCOCC2)cc1)c1cccc(S(=O)(=O)N2CCCCCC2)c1,i,-2.9,3.0,-3.4,-1.8,-1.3
Cc1ccc(-c2c(C#N)c(N)n3c(nc4ccccc43)c2C#N)cc1,i,17.2,-11.6,18.8,3.6,-10.9
O=C(Nc1cccc(Br)c1)c1ccc(Cl)c(S(=O)(=O)N2CCOCC2)c1,i,2.4,-27.7,42.8*,1.3,-12.9
COC(=O)C1C2CC3c4[nH]c5cc(OC)ccc5c4CCN3CC2CC(OC2CCCCO2)C1OC (stereo not drawn),+,-4.4,11.8,-19.0,-0.7,.
COc1ccc(NS(=O)(=O)c2cc(NC(=O)C3CC3)ccc2N2CCCCC2)cc1,+,6.0,6.5,-5.0,-1.6,-8.5
CCc1ccc(/C=N/NC(=O)c2nnn(-c3nonc3N)c2C(C)C)cc1,i,-6.1,23.9,-1.8,32.5*,-3.2
